Compounds with a hit are over-represented: about 0.9% of the library has one in this group of screens.
SRC2 TRFRET art = counter-screen for PPARgamma SRC-2 recruitment agonists: TR-FRET artefact; stronger effect = higher value; TR-FRET ratio at 8 µM; 200,000 tested, 0.4% active; AID 1049; in the data active = TR-FRET ratio above about 2000
PPARg SRC3 recr = promotes SRC-3 coactivator recruitment by human PPARgamma. P37231. biochemical PPARgamma/SRC-3 coactivator recruitment assay. activation, % at 8 µM. 200,000 tested, 0.26% active; in the data active = activation above about 23%;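 also: 0% = DMSO and 100% = reference agonist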
PPARg SRC2 recr = agonists of SRC-2 recruitment by human PPARgamma; P37231; PPARgamma LBD-SRC-2 recruitment, biochemical; activation, % at 8 µM; 200,000 tested, 0.34% active;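 also: 0% = vehicle and 100% = reference agonist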
PPARg SRC1 recr = promotes SRC-1 coactivator recruitment by human PPARgamma; PPARgamma-SRC-1 coactivator recruitment biochemical assay; activation, % at 8 µM; 200,000 tested, 0.41% active; AID 631; in the data active = activation above about 19%;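 also: 0% = DMSO and 100% = reference agonist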
SRC3 TRFRET art = flags TR-FRET format artefacts in PPARgamma SRC-3 recruitment agonist screen | TR-FRET artefact counter-screen, PPARgamma/SRC-3 format; stronger effect = higher value | TR-FRET ratio at 8 µM | 99,000 tested, 0.39% active | AID 1048; in the data active = TR-FRET ratio above about 2000
SRC1 TRFRET art = flags TR-FRET format artefacts in PPARgamma SRC-1 recruitment agonist screen | TR-FRET detection artefact counter-screen, emission ratio; stronger effect = higher value | TR-FRET ratio at 8 µM | 99,000 tested, 0.34% active; in the data active = TR-FRET ratio above about 2300
PPARg SRC2 ag = human PPARgamma SRC-2 recruitment agonism, confirmation | shares compounds with PPARg SRC3 recr | biochemical SRC-2 recruitment by PPARgamma | activation, % at 8 µM | 790 tested, 52% active;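 also: 0% = vehicle alone and 100% = reference agonist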
PPARg SRC1 ag = confirmation of agonists of SRC-1 recruitment by human PPARgamma. shares compounds with PPARg SRC3 recr. PPARgamma–SRC-1 coactivator recruitment biochemical assay. activation, % at 8 µM. 790 tested, 43% active. AID 1300; in the data active = activation above about 20%;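 also: 0% = vehicle wells and 100% = reference agonist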
PPARg SRC3 conf = confirmation of agonists of SRC-3 recruitment by human PPARgamma. shares compounds with PPARg SRC3 recr. biochemical PPARgamma-SRC-3 coactivator recruitment, agonist mode. activation, % at 8 µM. 790 tested, 29% active; in the data active = activation above about 24%;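 also: 0% = vehicle wells and 100% = reference agonist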
The depositor's hits bear a star; . = no result shown; ! = a repeat was not active. Rule as the data show it, unless noted: active = activation above about 22%; inactive = the rest.

SMILES | SRC2 TRFRET art | PPARg SRC3 recr | PPARg SRC2 recr | PPARg SRC1 recr | SRC3 TRFRET art | SRC1 TRFRET art | PPARg SRC2 ag | PPARg SRC1 ag | PPARg SRC3 conf
CCN(CC)c1ccc(C=Nc2ccc(N(C)C)cc2)c(O)c1 | 2498* | 98* | 78* | 24* | . | . | 6 | 5 | 7
COc1cccc(OCc2nc3c4cnn(-c5ccccc5)c4ncn3n2)c1 | 1589 | 7 | 3 | 10 | . | . | . | . | .
CCOC(=O)C1C(=O)C=C(c2ccc([N+](=O)[O-])cc2)CC1c1ccccc1 (configuration not stated) | 1385 | 3 | 1 | 2 | . | . | . | . | .
Cc1ccccc1C(=O)Nc1nnc(-c2ccco2)s1 | 2099* | 11 | 16 | 24* | 1974 | 2497* | 42* | 36* | 26*
O=C(Nc1cccc(NC(=O)c2ccc(Br)o2)n1)c1ccc(Br)o1 | 1847 | 12 | 14 | 19* | . | . | 6 | 3 | 2
COc1cccc(-c2cc3c(=O)n(-c4ccccc4)c(=S)[nH]c3s2)c1 | 1988* | 21 | 31* | 23* | . | . | 19 | 16 | 16
O=c1oc2cc(O)c(Cl)cc2c2ccccc12 | 4246* | 54* | 102* | 59* | 4295* | 3291* | 55* | 34* | 39*
O=C(COC(=O)/C=C/c1ccc(F)cc1)Nc1ccccc1-c1ccccc1 | 1389 | -2 | -2 | -6 | 1344 | 1684 | . | . | .
O=C(Nc1cccnc1)c1sc(Nc2ccccc2)nc1-c1ccccc1 | 2618* | 42* | 55* | 48* | 3330* | 3708* | 79* | 59* | 54*
Cc1nc(NC(N)=S)sc1C(=O)Nc1ccccc1 | 1621 | 27* | 18 | 14 | . | . | 5 | 5 | 5
Clc1ccc(-c2ccc(C=Nc3ccc(N4CCOCC4)cc3)o2)cc1 | 1771 | 6 | 7 | 6 | 1639 | 1899 | . | . | .
COc1ccc(C2=NN(C(=O)CN3CCCCC3)C(c3ccc(C)cc3)C2)cc1 (configuration not stated) | 1498 | 1 | 1 | 2 | 1434 | 1708 | . | . | .
C/C(=N\NC(=O)c1ccc(O)cc1)c1ccc2c(c1)Nc1ccccc1S2 | 1763 | 14 | 27* | 17 | 1673 | 1994 | 10 | 6 | 7
COCC(=O)NCc1ccc2c(c1)cc(C)n2C | 1821 | 0 | 6 | 6 | 1649 | 1864 | . | . | .
CCC(=Nc1ccc(N)cc1)C1=C(O)C(C(=O)OC)C(C)(C)CC1=O (configuration not stated) | 1785 | 38* | 23* | 23* | . | . | 1 | 4 | 6
O=C(O)c1cccnc1SCC(=O)N1CCCCCC1 | 1613 | 8 | 5 | 20* | . | . | 4 | 6 | 1
Cn1c(Cc2ccccc2)nnc1SCC(=O)NCCc1ccccc1 | 1349 | 0 | -9 | 1 | 1523 | 1656 | . | . | .
COC(=O)Cn1c(=NC(=O)c2nc3ccccc3s2)sc2cc(S(C)(=O)=O)ccc21 | 1354 | -2 | -1 | -9 | 1429 | 1549 | . | . | .
O=C(NCCC1=CCCCC1)Nc1ccc2nsnc2c1 | 1887 | 12 | 27* | 28* | 1916 | 2164 | 16 | 13 | 10
CCCCC(=O)OCC(=O)c1[nH]c(C)c(C(C)=O)c1C | 1691 | 6 | 7 | 12 | 1672 | 1818 | . | . | .
Cc1cc(C(=O)OCC(=O)c2ccc(Br)s2)no1 | 2269* | 123* | 90* | 65* | . | . | 54* | 34* | 39*
CC(Sc1ccc2ccccc2n1)C(=O)O (configuration not stated) | 2286* | 37* | 23* | 30*! | . | . | 26* | 17 | 18
Cc1ccccc1C1NC(=S)NC2=C1C(=O)CCC2 (configuration not stated) | 1590 | 0 | 5 | -4 | 1444 | 1746 | . | . | .
CCCCn1c(SCC(=O)NNC(=O)c2ccco2)nnc1-c1ccco1 | 1478 | 0 | -4 | 4 | 1297 | 1694 | . | . | .
c1ccc2[nH]c(CSc3ncnc4c3oc3ccccc34)nc2c1 | 2940* | 72* | 71* | 44* | . | . | 44* | 30* | 29*
SMILES | SRC2 TRFRET art | PPARg SRC3 recr | PPARg SRC2 recr | PPARg SRC1 recr | SRC3 TRFRET art | SRC1 TRFRET art | PPARg SRC2 ag | PPARg SRC1 ag | PPARg SRC3 conf
COc1cccc(CNC(=O)CCC2CCCN(C(=O)c3ccc(OC)o3)C2)c1 (configuration not stated) | 1467 | 3 | -9 | -2 | 1578 | 1558 | . | . | .
Cc1cc(NS(=O)(=O)c2ccc(NC(=O)c3ccco3)cc2)no1 | 1513 | 15 | 5 | 21* | . | . | -1 | -4 | 0
Cc1ccc(S(=O)(=O)c2nc(Nc3ccccc3)sc2Cl)cc1 | 1595 | 6 | 8 | 13 | 1658 | 1923 | . | . | .
CN(C(=O)c1ccc(=O)n(Cc2ccc(Cl)cc2)c1)c1ccccc1 | 1643 | 0 | 5 | 3 | 1676 | 1492 | . | . | .
Brc1ccc(-c2nn3c(-c4ccco4)nnc3s2)o1 | 3538* | 115* | 99* | 75* | . | . | 76* | 52* | 53*
O=C(COC(=O)/C=C/c1ccccc1Cl)NCCc1ccc(Cl)cc1Cl | 1813 | 6 | 6 | 6 | 1668 | 1563 | . | . | .
CC(C)(C)NS(=O)(=O)c1ccc(/C=C/C(=O)O)cc1 | 1564 | 0 | 3 | 15 | 1724 | 1641 | . | . | .
C=CCN(CC(=O)O)S(=O)(=O)c1ccccc1C(F)(F)F | 1498 | 1 | 6 | 1 | 1640 | 1876 | . | . | .
Cc1ccc(-c2csc(N/N=C/c3ccco3)n2)cc1 | 1751 | 9 | 3 | -5 | . | . | . | . | .
CC(C)c1nc2sc3c(=O)[nH]c(=S)[nH]c3c2c2c1CCC2 | 2507* | 18 | 33* | 24* | 2640* | 2489* | 23* | 15 | 14
CCS(=O)(=O)Nc1ccc(-c2nnc(SCC(=O)c3ccc(NC(C)=O)c(OC)c3)o2)cc1 | 1680 | 57* | 5 | 31* | . | . | 8 | -1 | 7
O=C(CSc1nc(C2CCCCC2)n(-c2ccccc2)n1)NCC(F)(F)F | 1470 | 3 | 7 | -3 | 1604 | 1745 | . | . | .
Cc1nnc(N2C(=O)C(O)=C(C(=O)c3ccco3)C2c2ccc(C(C)C)cc2)s1 (configuration not stated) | 2173* | 10 | 33* | 27* | 2243* | 2626* | 19 | 12 | 11
CCOC(=O)Cc1csc(NC(=O)c2sc3nc4c(C)cc(C)cc4cc3c2N)n1 | 1807 | 27* | 10 | 17 | . | . | 9 | 6 | 5
COC(=O)c1cc2c(C)c(C)c3ccccn3c-2c1C(=O)OC | 2102* | 35* | 32* | 18 | . | . | 7 | 7 | 4
COc1ccc(N)c2c1C(=O)c1ccccc1C2=O | 1893 | 27* | 34* | 23* | 2262* | 2519* | 25* | 23* | 20
